# Measurements reported in PubChem BioAssay (NCI).
# This is part of a sample that, as a whole, favours compounds with a hit. Of some 79,000 tested, about 15% had one in any assay. Unmarked numbers belong to inactive results. Activity calls are given as the source filed them. Cut-off read from the data, not from the text of the source: active = growth inhibition above about 70%; inactive = the rest.
# Key:
# [1] = NCI Yeast Anticancer Drug Screen. Data for the rad52 strain (AID 147);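 note: 0% = growth of vehicle-treated control cultures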; conditions: S. cerevisiae rad52 mutant growth inhibition, hits give high values
# How it was run: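 Compounds are applied to a genetically defined yeast strain lacking normal DNA damage repair, and inhibition of growth is expressed relative to cultures given vehicle only.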
# [2] = NCI Yeast Anticancer Drug Screen. Data for the wt1 strain (AID 149);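 note: 0% = growth of vehicle-treated wt1 cultures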; conditions: S. cerevisiae wt1 strain (SPY 50644) growth inhibition, hits give high values
# How it was run: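 Measured: growth of wt1 yeast under compound versus vehicle treatment, reported as inhibition.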
# [3] = NCI Yeast Anticancer Drug Screen. Data for the rad50EPP+ strain (AID 151);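 note: 0% = growth of vehicle-treated control cultures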; conditions: S. cerevisiae rad50 mutant strain, hits give high values
# How it was run: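 Compounds were applied to the rad50EPP+ yeast strain, which bears a defined DNA repair alteration, and growth inhibition was determined relative to vehicle-treated cultures.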
# [4] = NCI Yeast Anticancer Drug Screen. Data for the mgt1 strain (AID 153); conditions: S. cerevisiae mgt1 mutant growth inhibition, hits give high values
# How it was run: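 Strain: mgt1 yeast, one of a set carrying defined DNA damage repair or cell cycle control alterations. Compound-treated growth compared with vehicle.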
# [5] = NCI Yeast Anticancer Drug Screen. Data for the rad50 strain (AID 155);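 note: 0% = growth of vehicle-only cultures of the same strain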; conditions: S. cerevisiae rad50 strain growth inhibition, hits give high values
# How it was run: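 Growth of the mutant yeast was measured after compound exposure and referenced to vehicle-treated cultures.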
# [6] = NCI Yeast Anticancer Drug Screen. Data for the mec2-1 strain (AID 157); conditions: S. cerevisiae mec2-1 strain, hits give high values
# How it was run: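 Strain: mec2-1 (DNA repair/cell cycle alteration). Compound exposure, then growth measured; inhibition expressed relative to vehicle.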
# [7] = NCI Yeast Anticancer Drug Screen. Data for the rad14 strain (AID 159);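 note: 0% = growth of vehicle-treated control cultures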; conditions: S. cerevisiae rad14 strain growth inhibition, hits give high values
# How it was run: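 Here, inhibition of yeast growth was measured after compound exposure, using a strain with a genetic defect in DNA damage repair and vehicle-treated cultures as the reference.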
# [8] = NCI Yeast Anticancer Drug Screen. Data for the sgs1 mgt1 strain (AID 161);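 note: 0% = growth of cultures given vehicle only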; conditions: S. cerevisiae sgs1 mgt1 strain, hits give high values
# How it was run: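 Read-out: growth inhibition vs vehicle controls. Cells: mutant yeast strain deficient in DNA damage repair.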
# [9] = NCI Yeast Anticancer Drug Screen. Data for the cln2 rad14 strain (AID 165);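 note: 0% = growth equal to vehicle treated cultures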; conditions: S. cerevisiae cln2 rad14 strain, hits give high values
# How it was run: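 Compounds are applied to the cln2 rad14 yeast strain, and growth is then compared with that of vehicle-treated cultures to give inhibition.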
# [10] = NCI Yeast Anticancer Drug Screen. Data for the bub3 strain (AID 167); conditions: S. cerevisiae bub3 mutant strain, hits give high values
# How it was run: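 Whole-cell yeast assay. The mutant strain was incubated with compounds, and growth inhibition was determined by comparison with vehicle-treated cells.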
# [11] = NCI Yeast Anticancer Drug Screen. Data for the wt2 strain (AID 169);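 note: 0% = growth of vehicle-treated yeast cultures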; conditions: S. cerevisiae wt2 strain growth inhibition, hits give high values
# How it was run: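 This strain belongs to a panel of yeast strains with defined genetic alterations in DNA damage repair or cell cycle control. Compounds are applied, and growth inhibition is measured against vehicle-treated cultures.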
# [12] = NCI Yeast Anticancer Drug Screen. Data for the mlh1 strain (AID 171);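 note: 0% = growth of vehicle-treated control cultures of the same strain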; conditions: S. cerevisiae mlh1 strain growth inhibition, hits give high values
# How it was run: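 Growth of the mutant yeast strain after compound exposure, expressed as inhibition relative to vehicle-only controls.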
# [13] = NCI Yeast Anticancer Drug Screen. Data for the sgs1 strain (AID 173);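 note: 0% = growth of vehicle-only control cultures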; conditions: S. cerevisiae sgs1 mutant, hits give high values
# How it was run: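 Growth of a yeast strain bearing a defined genetic alteration is measured after compound treatment. Inhibition is expressed relative to vehicle-only controls.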
# [14] = NCI Yeast Anticancer Drug Screen. Data for the mlh1 rad18 strain (AID 175); conditions: S. cerevisiae mlh1 rad18 strain growth inhibition, hits give high values
# How it was run: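 Read-out is yeast growth inhibition, calculated against vehicle-only controls. The compound was applied to a strain engineered with DNA damage repair alterations.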
# [15] = NCI Yeast Anticancer Drug Screen. Data for the rad18 strain (AID 177); conditions: S. cerevisiae rad18 mutant growth inhibition, hits give high values
# How it was run: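 Growth of the mutant yeast strain after compound exposure, normalised to vehicle-only cultures.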
# [16] = NCI Yeast Anticancer Drug Screen. Data for the CLN2oe strain (AID 163);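 note: 0% = growth of vehicle-only control cultures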; conditions: S. cerevisiae CLN2oe strain, hits give high values
# How it was run: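 Growth of a genetically modified yeast strain is measured after compound exposure and compared with cultures given vehicle alone.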
# [17] = at 5.0 µM (retest, dose inferred, filed as 0.5)
# [18] = at 50.0 µM (retest, dose inferred, filed as 5.0)
compound,measurement,setting,value
CC(C)C1=CC2=C[C@H](O)[C@H]3C(C)(C)CCC[C@]3(C)C2=C(O)C1=O,growth inhibition,[1]; at 1.2 µM,7%
same,growth inhibition,[1]; at 3.7 µM,38%
same,growth inhibition,[1]; at 11.0 µM,99% (active)
same,growth inhibition,[1]; at 33.0 µM,99% (active)
same,growth inhibition,[1]; at 100.0 µM,94% (active)
same,growth inhibition,[2]; at 1.2 µM,-3%
same,growth inhibition,[2]; at 3.7 µM,13%
same,growth inhibition,[2]; at 11.0 µM,99% (active)
same,growth inhibition,[2]; at 33.0 µM,99% (active)
same,growth inhibition,[2]; at 100.0 µM,94% (active)
same,growth inhibition,[3]; at 1.2 µM,0%
same,growth inhibition,[3]; at 3.7 µM,19%
same,growth inhibition,[3]; at 11.0 µM,69%
same,growth inhibition,[3]; at 33.0 µM,97% (active)
same,growth inhibition,[3]; at 100.0 µM,94% (active)
same,growth inhibition,[4]; at 1.2 µM,-3%
same,growth inhibition,[4]; at 3.7 µM,-7%
same,growth inhibition,[4]; at 11.0 µM,99% (active)
same,growth inhibition,[4]; at 33.0 µM,99% (active)
same,growth inhibition,[4]; at 100.0 µM,95% (active)
same,growth inhibition,[5]; at 1.2 µM,-6%
same,growth inhibition,[5]; at 3.7 µM,13%
same,growth inhibition,[5]; [17],29%
same,growth inhibition,[5]; at 11.0 µM,98% (active)
same,growth inhibition,[5]; at 33.0 µM,98% (active)
same,growth inhibition,[5]; [18],98% (active)
same,growth inhibition,[5]; at 50.0 µM,92.8% (active)
same,growth inhibition,[5]; at 100.0 µM,93% (active)
same,growth inhibition,[6]; at 1.2 µM,-3%
same,growth inhibition,[6]; at 3.7 µM,-1%
same,growth inhibition,[6]; [17],54%
same,growth inhibition,[6]; at 11.0 µM,95% (active)
same,growth inhibition,[6]; at 33.0 µM,99% (active)
same,growth inhibition,[6]; [18],99% (active)
same,growth inhibition,[6]; at 50.0 µM,93.5% (active)
same,growth inhibition,[6]; at 100.0 µM,96% (active)
same,growth inhibition,[7]; at 1.2 µM,6%
same,growth inhibition,[7]; at 3.7 µM,23%
same,growth inhibition,[7]; at 11.0 µM,100% (active)
same,growth inhibition,[7]; at 33.0 µM,99% (active)
same,growth inhibition,[7]; at 100.0 µM,95% (active)
same,growth inhibition,[8]; [17],68%
same,growth inhibition,[8]; [18],98% (active)
same,growth inhibition,[8]; at 50.0 µM,93.3% (active)
same,growth inhibition,[9]; [17],8%
same,growth inhibition,[9]; [18],98% (active)
same,growth inhibition,[9]; at 50.0 µM,91.5% (active)
same,growth inhibition,[10]; at 1.2 µM,2%
same,growth inhibition,[10]; at 3.7 µM,9%
same,growth inhibition,[10]; [17],41%
same,growth inhibition,[10]; at 11.0 µM,79% (active)
same,growth inhibition,[10]; at 33.0 µM,99% (active)
same,growth inhibition,[10]; [18],98% (active)
same,growth inhibition,[10]; at 50.0 µM,92.3% (active)
same,growth inhibition,[10]; at 100.0 µM,96% (active)
same,growth inhibition,[11]; at 1.2 µM,15%
same,growth inhibition,[11]; at 3.7 µM,57%
same,growth inhibition,[11]; at 11.0 µM,99% (active)
same,growth inhibition,[11]; at 33.0 µM,98% (active)
same,growth inhibition,[11]; at 100.0 µM,96% (active)
same,growth inhibition,[12]; at 1.2 µM,-13%
same,growth inhibition,[12]; at 3.7 µM,23%
same,growth inhibition,[12]; at 11.0 µM,99% (active)
same,growth inhibition,[12]; at 33.0 µM,99% (active)
same,growth inhibition,[12]; at 100.0 µM,94% (active)
same,growth inhibition,[13]; at 1.2 µM,8%
same,growth inhibition,[13]; at 3.7 µM,15%
same,growth inhibition,[13]; at 11.0 µM,99% (active)
same,growth inhibition,[13]; at 33.0 µM,98% (active)
same,growth inhibition,[13]; at 100.0 µM,95% (active)
same,growth inhibition,[14]; [17],62%
same,growth inhibition,[14]; [18],98% (active)
same,growth inhibition,[14]; at 50.0 µM,92.3% (active)
same,growth inhibition,[15]; at 1.2 µM,-6%
same,growth inhibition,[15]; at 3.7 µM,27%
same,growth inhibition,[15]; at 11.0 µM,99% (active)
same,growth inhibition,[15]; at 33.0 µM,99% (active)
same,growth inhibition,[15]; at 100.0 µM,92% (active)
O=C(CCCN1CCC(O)(c2ccc(Cl)cc2)CC1)c1ccc(F)cc1,growth inhibition,[1]; at 1.2 µM,13%
same,growth inhibition,[1]; at 3.7 µM,6%
same,growth inhibition,[1]; at 11.0 µM,27%
same,growth inhibition,[1]; at 33.0 µM,31%
same,growth inhibition,[1]; at 100.0 µM,38%
same,growth inhibition,[2]; at 1.2 µM,0%
same,growth inhibition,[2]; at 3.7 µM,7%
same,growth inhibition,[2]; at 11.0 µM,13%
same,growth inhibition,[2]; at 33.0 µM,23%
same,growth inhibition,[2]; at 100.0 µM,14%
same,growth inhibition,[3]; at 1.2 µM,-3%
same,growth inhibition,[3]; at 3.7 µM,-4%
same,growth inhibition,[3]; at 11.0 µM,-6%
same,growth inhibition,[3]; at 33.0 µM,-6%
same,growth inhibition,[3]; at 100.0 µM,0%
same,growth inhibition,[4]; at 1.2 µM,17%
same,growth inhibition,[4]; at 3.7 µM,30%
same,growth inhibition,[4]; at 11.0 µM,40%
same,growth inhibition,[4]; at 33.0 µM,58%
same,growth inhibition,[4]; at 100.0 µM,65%
same,growth inhibition,[5]; at 1.2 µM,24%
same,growth inhibition,[5]; at 3.7 µM,-8%
same,growth inhibition,[5]; [17],58%
same,growth inhibition,[5]; at 11.0 µM,69%
same,growth inhibition,[5]; at 33.0 µM,64%
same,growth inhibition,[5]; [18],99% (active)
same,growth inhibition,[5]; at 50.0 µM,82.8% (active)
same,growth inhibition,[5]; at 100.0 µM,69%
same,growth inhibition,[6]; at 1.2 µM,19%
same,growth inhibition,[6]; at 3.7 µM,19%
same,growth inhibition,[6]; [17],33%
same,growth inhibition,[6]; at 11.0 µM,29%
same,growth inhibition,[6]; at 33.0 µM,36%
same,growth inhibition,[6]; [18],100% (active)
same,growth inhibition,[6]; at 50.0 µM,77.7% (active)
same,growth inhibition,[6]; at 100.0 µM,41%
same,growth inhibition,[7]; at 1.2 µM,50%
same,growth inhibition,[7]; at 3.7 µM,69%
same,growth inhibition,[7]; at 11.0 µM,78% (active)
same,growth inhibition,[7]; at 33.0 µM,83% (active)
same,growth inhibition,[7]; at 100.0 µM,86% (active)
same,growth inhibition,[16]; at 1.2 µM,27%
same,growth inhibition,[16]; at 3.7 µM,31%
same,growth inhibition,[16]; at 11.0 µM,37%
same,growth inhibition,[16]; at 33.0 µM,44%
same,growth inhibition,[16]; at 100.0 µM,49%
same,growth inhibition,[9]; [17],43%
same,growth inhibition,[9]; [18],99% (active)
same,growth inhibition,[9]; at 50.0 µM,70.8% (active)
same,growth inhibition,[10]; at 1.2 µM,38%
same,growth inhibition,[10]; at 3.7 µM,41%
same,growth inhibition,[10]; [17],48%
same,growth inhibition,[10]; at 11.0 µM,39%
same,growth inhibition,[10]; at 33.0 µM,51%
same,growth inhibition,[10]; [18],99% (active)
same,growth inhibition,[10]; at 50.0 µM,66.2%
same,growth inhibition,[10]; at 100.0 µM,59%
same,growth inhibition,[11]; at 1.2 µM,0%
same,growth inhibition,[11]; at 3.7 µM,21%
same,growth inhibition,[11]; at 11.0 µM,18%
same,growth inhibition,[11]; at 33.0 µM,24%
same,growth inhibition,[11]; at 100.0 µM,24%
same,growth inhibition,[12]; at 1.2 µM,11%
same,growth inhibition,[12]; at 3.7 µM,16%
same,growth inhibition,[12]; at 11.0 µM,27%
same,growth inhibition,[12]; at 33.0 µM,34%
same,growth inhibition,[12]; at 100.0 µM,44%
same,growth inhibition,[13]; at 1.2 µM,15%
same,growth inhibition,[13]; at 3.7 µM,23%
same,growth inhibition,[13]; at 11.0 µM,46%
same,growth inhibition,[13]; at 33.0 µM,43%
same,growth inhibition,[13]; at 100.0 µM,52%
same,growth inhibition,[14]; [17],35%
same,growth inhibition,[14]; [18],99% (active)
same,growth inhibition,[14]; at 50.0 µM,66%
same,growth inhibition,[15]; at 1.2 µM,37%
same,growth inhibition,[15]; at 3.7 µM,37%
same,growth inhibition,[15]; at 11.0 µM,44%
same,growth inhibition,[15]; at 33.0 µM,58%
same,growth inhibition,[15]; at 100.0 µM,64%
